Mcl1 Noxa PPI = disrupts binding of human Mcl-1 to Noxa peptide. 220,000 tested, 1.5% active. TR-FRET Mcl-1/Noxa peptide binding, 2 h. inhibition, % at 21.7 µM. Q07820;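 active means compounds that cut the protein-peptide binding signal by more than 50% relative to plate controls in a single-dose test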;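 further: His-tagged Mcl-1 with rhodamine Noxa BH3 peptide and terbium anti-His antibody; 0% = Mcl-1 plus Noxa peptide wells and 100% = peptide-only wells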
Target sequence (Q07820 whole entry, looked up): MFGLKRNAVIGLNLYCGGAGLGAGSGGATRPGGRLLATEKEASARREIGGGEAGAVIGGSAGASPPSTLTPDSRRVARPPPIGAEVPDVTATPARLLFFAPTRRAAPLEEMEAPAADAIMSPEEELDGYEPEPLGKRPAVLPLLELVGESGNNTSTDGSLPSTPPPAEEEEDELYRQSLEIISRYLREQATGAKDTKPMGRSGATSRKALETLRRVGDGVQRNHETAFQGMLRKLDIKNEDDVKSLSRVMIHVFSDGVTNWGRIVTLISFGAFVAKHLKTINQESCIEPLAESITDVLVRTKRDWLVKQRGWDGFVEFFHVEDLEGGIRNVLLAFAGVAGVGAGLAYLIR
Bim-Mcl-1 = inhibitors of Bim-Mcl-1 interaction, human; 190,000 tested, 0.1% active; Bead-based flow cytometry, Bim peptide-Mcl-1 binding; Q07820; inhibition, % at 10 µM; AID 1009; in the data active means inhibition above about 40%;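 further: 0% = no compound tracer wells and 100% = peptide blocker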
GLD-1 RNA inh = GLD-1-TGE RNA interaction inhibition (C. elegans); 320,000 tested, 0.44% active; Q17339; purified GLD-1 + fluorescein TGE RNA, fluorescence polarization; AID 2280; inhibition, % at 5.96 µM;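 active means percent inhibition above a per-plate cutoff, the plate mean of test compounds plus 3 SD, cut at about 30% in these data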;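 further: 0% = DMSO wells with GLD-1 and probe and 100% = wells lacking GLD-1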
BCLXL inh = blocks human Bcl-xL binding to Bim BH3 peptide; Q07817; GST-Bcl-xL / FITC-Bim BH3 peptide fluorescence polarization; inhibition, % at 10.9 µM; 320,000 tested, 0.7% active; AID 2129;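 active means inhibition above the mean of all tested compounds plus 3 SD, cutoff set per campaign, cut at about 30% in these data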;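 further: 0% = DMSO wells and 100% = unlabeled Bim-BH3 peptide competitor; inhibitors lower millipolarization by displacing the labeled peptide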
Target sequence (Q07817 whole entry, looked up): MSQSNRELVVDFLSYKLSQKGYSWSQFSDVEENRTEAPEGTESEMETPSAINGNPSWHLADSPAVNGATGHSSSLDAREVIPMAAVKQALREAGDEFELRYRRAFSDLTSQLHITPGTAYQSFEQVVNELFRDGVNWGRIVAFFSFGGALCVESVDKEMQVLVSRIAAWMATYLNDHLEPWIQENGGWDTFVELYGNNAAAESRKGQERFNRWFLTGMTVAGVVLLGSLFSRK
MCL1-BIM inh = disrupts human MCL1 binding to BIM-BH3 peptide. GST-MCL1 / FITC-Bim-BH3 fluorescence polarization. 320,000 tested, 0.68% active. Q07820. inhibition, % at 10.9 µM;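 active means inhibition above the mean inhibition of all tested compounds plus 3 SD, set per campaign, cut at about 40% in these data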;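 further: 0% = DMSO wells and 100% = unlabeled Bim-BH3 peptide control; higher means more loss of mP so more displacement of Bim peptide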
Mcl1 Bid PPI = disrupts binding of human Mcl-1 to Bid peptide | Q07820 | TR-FRET Mcl-1/Bid-Dy647 peptide binding, 1536-well | 220,000 tested, 0.97% active | inhibition, % at 21.7 µM;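 active means compounds that cut the binding signal by more than half at the single screening dose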;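 further: His-tagged Mcl-1 with europium anti-His antibody binding Bid BH3 peptide; 0% = Mcl-1 plus peptide wells and 100% = peptide-only wells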
* hit, by the source's call; / = no result given; + = active, no number. This is a sample that favours compounds with a hit; in the whole collection about 2.3% have one here.

SMILES	Mcl1 Noxa PPI	Bim-Mcl-1	GLD-1 RNA inh	BCLXL inh	MCL1-BIM inh	Mcl1 Bid PPI
CCN(CC)CCn1c(NCc2ccccn2)nc2ccccc21	34	-6	4	-1	0	85*
CN(c1ccccc1)S(=O)(=O)c1cccc(NC(=O)CN2CCCc3ccccc32)c1	4	/	-43	-3	-10	-46
CCn1cc(/C=C/C(=O)Nc2ccn(Cc3c(F)c(F)cc(F)c3F)n2)cn1	54*	-8	1	7	11	7
N#C/C(=C\C1=C(N2CCOCC2)C(=C\c2ccc(Cl)cc2)/CC1)C(=O)Nc1ccccc1F	45	2	5	4	-6	62*
Cc1ccc(NC(=O)c2cc(N3C(=O)C=CC3=O)ccc2Cl)cc1C	77*	-11	-9	15	15	7
COC1=C/C(=C/c2c(N)n3nc(-c4ccc(C)cc4)sc3nc2=O)C=CC1=O	84*	3	/	/	/	27
O=C(c1ccco1)N1CCN(CCCCN2C(=O)c3ccccc3C2=O)CC1	11	3	-5	6	8	-12
Cc1c(C(=O)Oc2ccc(-c3cnc4ccccc4n3)cc2)cccc1[N+](=O)[O-]	67*	-8	0	17	17	50
COc1ccc(NC(=O)c2cc3sccc3n2Cc2ccc(F)cc2)cc1OC	-50	-2	4	-1	11	58*
CCOc1ccccc1NC(=O)NCCN1CCCCC1	/	/	5	4	10	/
CCN(C(=O)C(C)Cl)c1ccccc1 (stereo not drawn)	-26	0	-7	-11	-12	-25
O=C(CCS(=O)(=O)c1ccccc1)Nc1ccccc1-c1nc2ccccc2s1	21	-4	5	4	5	75*
O=C(CSc1c2c(nc3ccccc13)CCCC2)NCc1ccco1	11	0	4	11	11	-5
CC(=O)C1=C(C)NC(=S)NC1c1cc([N+](=O)[O-])ccc1O (stereo not drawn)	1	/	-3	5	9	-112
CCc1ccc(CNC(=O)C2CCN(S(=O)(=O)N3CCC4(CC3)OCCO4)CC2)cc1	-11	1	-6	-7	-13	4
CCOCC(=O)Nc1ccc(S(=O)(=O)N2CCC(c3nc4ccccc4[nH]3)CC2)cc1	/	/	-1	2	4	/
CC(C)CCN1CCN=C1Nc1ccccc1	/	/	2	-2	-2	/
Clc1ccc2[nH]c(-c3ccccc3)cc2c1	25	-2	4	+	2	-11
COCCOC(=O)c1[nH]c2c(c1C)C(=O)CC(c1ccc(F)cc1)C2 (stereo not drawn)	5	-1	7	5	-1	-18
CN(C)c1ccnc2sc(C(N)=O)c(N)c12	-2	0	2	4	11	97*
Nc1ccccc1N=c1ssnc1Cl	54*	-7	/	/	/	-20
Cc1ccc(NC(=O)CSc2nc(N)cc(=O)[nH]2)cc1S(=O)(=O)N1CCCCCC1	/	/	0	/	/	/
Cc1[nH]n(C(N)=S)c(=O)c1C(c1ccccc1)C(C#N)C#N (stereo not drawn)	-21	-1	1	7	13	-53
CCN(c1ccc(OC)cc1)S(=O)(=O)c1csc(C(=O)N2CCCC2)c1	/	/	5	0	-2	/
CC(C)(C)N=C1NN=C(c2cc3ccccc3o2)CS1	71*	-4	9	14	15	-11
SMILES	Mcl1 Noxa PPI	Bim-Mcl-1	GLD-1 RNA inh	BCLXL inh	MCL1-BIM inh	Mcl1 Bid PPI
O=C(Nc1ccccc1)NC1CCS(=O)(=O)C1 (stereo not drawn)	5	1	1	0	4	98*
CC(C)(C)C1CCC(C(=O)OCC(=O)Nc2ccc3[nH]c(=O)[nH]c3c2)CC1 (stereo not drawn)	59*	-1	-9	-2	-10	8
CC(C)OC(=O)Cn1cnc2ccc(Br)cc2c1=O	107*	-3	4	4	-6	0
COc1ccc(-n2nc3cc(C)c(N)c(Br)c3n2)cc1	89*	2	-3	7	8	-28
COC(=O)N/N=C/c1cn(Cc2ccccc2F)c2ccccc12	2	/	8	3	-2	-12
CC(C)(OC(=O)c1ccc(C#N)cc1)c1cc2ccccc2c(=O)o1	/	/	4	0	-6	/
NCCc1c(-c2ccccc2)n(-c2ccccc2)c2ccccc12	12	0	/	/	/	-27
O=C(CN1C(=O)NC2(CCCC2)C1=O)OCCOc1cccc(Br)c1	/	/	-2	0	1	/
C=CCn1c(O)c(N=NC(=O)CNC(=O)/C=C/c2ccc(OC)cc2)c2ccccc21	7	/	-4	6	5	96*
Nc1c(S(=O)(=O)c2ccccc2)c2nc3ccccc3nc2n1Cc1ccco1	39	0	47*	23	11	-6
O=C(COc1cccc2c1CCN(Cc1ccc(Br)cc1)C2=O)NCc1ccco1	17	6	5	4	-1	95*
Cc1ccc(NC(=O)c2cc(N3C(=O)C=CC3=O)ccc2N2CCOCC2)cc1	55*	0	/	/	/	-24
NS(=O)(=O)c1ccc(CNC(=O)c2cc(-c3ccccn3)nc3ccc(Cl)cc23)cc1	54*	1	14	41*	44*	-63
Cc1cc(S(=O)(=O)N2CCOCC2)ccc1OCC(=O)Nc1ccc(Br)cc1F	/	/	0	2	3	/
COc1ccc(CCNC(=O)c2cc(-c3ccccn3)nc3c(Cl)cccc23)cc1OC	8	88*	4	4	17	-25
Cc1ccc(OCCNC(=O)c2cc(C3CC3)nc3c2cnn3C(C)C)cc1	/	/	5	-4	-20	/
Oc1ccccc1N=Cc1c(O)ccc2oc3c(c12)CCCC3	29	/	38*	14	15	-9
O=C(O)Cc1sc(Nc2ccc(F)cc2)nc1-c1cccs1	53*	-3	-13	6	4	-3
O=C(O)c1cc2ccccc2cc1Nc1ccccc1	7	/	1	2	3	0
Cc1noc(C)c1CN1C(=O)NC(Cc2ccccc2)(Cc2ccccc2)C1=O	14	40*	-1	-1	0	4
Cc1ccc(/C=N/N=C/c2ccc(C)cc2)cc1	6	0	2	5	4	-28
NC(=O)c1ccccc1NC(=O)/C=C/c1ccccc1	11	-6	3	-7	-12	9
O=c1c2c3nc4ccccc4nc3n(Cc3ccccc3)c2ncn1Cc1ccco1	73*	4	/	/	/	2
Cc1ccc(O)c(CP(=O)(c2ccccc2)c2ccccc2)c1	-1	16	9	6	5	-20
